Screens from PubChem.
Compounds with a hit are over-represented: about 8% of the library has one in this group of screens.
FMDV inh = High Throughput Screening for Foot and Mouth Disease Virus Antivirals. FMDV antiviral cell-based qHTS. Potency, µM (series often up to 57.9 µM), for the others: at the highest dose activity change, negative = inhibition, actives largely listed as inhibitors. 410,000 compounds, 1.2% hits; calls by dose curve; tested in HEK293T cells; note: read-out not given here; potency is the fitted concentration of half-maximal effect; % is set by controls: 0 for no effect and ±100 for the full control effect; nearly all actives have a fitted effect of over 45% in size
Lassa entry inh = qHTS for Inhibitors of binding or entry into cells for Lassa Virus | Lassa virus pseudotype entry inhibition, cell reporter | Potency, µM (top dose mostly 37.9 µM), inactives show at the top dose activity change, negative = inhibition, most hits filed as inhibitors | 300,000 compounds, 1.2% hits; calls by dose curve; tested in HEK293 cells; note: potency is the fitted concentration of half-maximal effect; % is set by controls: 0 for no effect and ±100 for the full control effect; nearly all actives have a fitted effect of over 50% in size
SARS PLP yeast = qHTS of Yeast-based Assay for SARS-CoV PLP. 330,000 compounds, 0.19% hits. S. cerevisiae expressing SARS-CoV PLpro, growth rescue. Potency, µM (highest dose often 32.9 µM), for the others: at the top dose activity, positive = growth rescue, hits mostly activators; calls by dose curve; note: potency is the fitted concentration of half-maximal effect; 0% is about no effect; nearly all actives have a fitted effect of over 55% in size
HCMV inh = qHTS Assay for inhibitors of the human cytomegalovirus (HCMV) | HFF cells, HCMV-luciferase reporter, 72 h; hits give low values | activity change, negative = inhibition, % at 57.5 µM | 410,000 compounds, 4.5% hits | AID 1259415, 2018; in the data active = activity change below about -60%; inconclusive = no clear call, values can overlap the other calls; inactive = above about -39%; note: % is set by controls: 0 for no effect and ±100 for the full control effect
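Two compound doses tested in HFFs infected with HCMV-luciferase, MOI 1 PFU/cell, 72 h at 37C. Lysate luminescence read with OneGlo; data normalized against buffer-only and 10uM Salinomycin inhibitor controls.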
Marburg entry inh = qHTS for inhibitors of binding or entry into cells for Marburg Virus; 300,000 compounds, 1.8% hits; Potency, µM (doses to about 37.8 µM), without a hit: at the highest dose activity change, negative = inhibition, usual class: inhibitors; Marburg virus pseudotyped entry inhibition, cell reporter; calls by dose curve; tested in HEK293 cells; note: potency is the fitted concentration of half-maximal effect; % is set by controls: 0 for no effect and ±100 for the full control effect
HCV inh = qHTS Assay for Inhibitors of Hepatitis C Virus (HCV) | Huh7.5.1 HCVcc-Cre infection, luciferase reporter, 44 h | Potency, µM (top dose mostly 41.8 µM), without a hit: at the highest dose activity change, negative = inhibition, hits mostly inhibitors | AID 651820, 2012 | 340,000 compounds, 3.4% hits; active = well fitted inhibition curve with a large enough effect; inconclusive = small, poorly fitted or top-dose-only effect, or another doubt; inactive = no such curve, though single readings can be large or run the other way; note: potency is the fitted concentration of half-maximal effect; % is set by controls: 0 for no effect and ±100 for the full control effect
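Whole-lifecycle infectious HCVcc-Cre system; cells 1,000/well, compound then virus (~0.5 moi) added 4 h after plating, 44 h culture. Luciferase read 15 sec following 15 min substrate incubation, room temp.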
* = called active by the depositor; ? = inconclusive; · = no result shown; [ ] = remark or other dose.

SMILES	FMDV inh	Lassa entry inh	SARS PLP yeast	HCMV inh	Marburg entry inh	HCV inh
COc1ccc(-c2c(C(=O)c3ccccc3)[nH]c(N)c2C(=O)c2ccc(Br)cc2)cc1OC	-26%	·	·	3	·	·
CC12CNCC(C)(CN(C(c3ccccc3)c3ccccc3)C1)C2	?	20µM*	5%	?	?	?
COc1ccc(COC(=O)NN=C2C[C@@H](O)[C@@H](O)[C@@H]3[C@H]4C(=O)N(Cc5ccc6c(c5)OCO6)C(=O)[C@@H]4CC[C@H]23)cc1	·	0.27µM*	·	·	4%[14.2 µM]	·
Cn1c(=O)c2c(ncn2CC(=O)OCC(=O)NCc2ccc(F)cc2)n(C)c1=O	-11%	·	·	-65*	·	·
Cc1cc2c(cc1S(=O)(=O)N(CCO)Cc1ccccc1)OCC(=O)N2	6%	-1%[46.1 µM]	·	?	·	·
COc1ccc(CCN2C(=O)c3[nH]nc(-c4ccccc4O)c3C2c2ccccc2)cc1OC (centres undefined)	?	18µM*	3%	?	?	11µM*
O=c1ccnc2n1COCS2	-4%	·	0%	-100*	·	22%
Cc1cccc(N2C(=O)c3cccc4c(N)ccc(c34)C2=O)c1	-1%	?	2%	?	?	10µM*
CCN(CC)c1ccc(/C=C/C(=O)C2C(=O)C=C(C)OC2=O)cc1 (centres undefined)	34%	?	13%	67	?	-27%
COc1ccc(CCNC(=O)c2cc(-c3ccc(C)cc3)nc3n[nH]c(-c4ccc(F)cc4)c23)cc1OC	-9%	28%[46.1 µM]	·	-21	·	·
O=C(NCc1nnc(SCC(=O)N2CCN(c3ccccc3)CC2)o1)c1ccc(F)cc1	-24%	1%	3%	-5	3%	·
CCc1cc(=O)oc2c(CN3CCN(C)CC3)c(O)ccc12	-4%	3%	-2%	20	-17%	15%
COCCN1C(=O)NC(c2cccc(C(F)(F)F)c2)C(C(C)=O)=C1C (centres undefined)	·	·	·	·	11%[14.2 µM]	·
N[C@@H](Cc1cc(I)c(O)c(I)c1)C(=O)O	-19%	16%	0%	12	-2%	2%[8.37 µM]
COc1cc2c(cc1NC(=O)c1ccccc1C)n(C)c(=O)n2C	5%	?	·	8	?	·
O=C(NCc1ccco1)c1cc2cc3ccc(Cl)cc3nc2o1	9%	18µM*	-4%	-38	?	?
CCC(C(=O)OCC(=O)c1c(N)n(CC(C)C)c(=O)n(C)c1=O)c1ccccc1 (centres undefined)	40µM*	?	-4%	?	-17%	?
CCN(CC)Cc1ccc(Nc2nccc(-c3cnn4ncccc34)n2)cc1	·	0.04µM*	·	·	·	·
Nc1cc(-c2ccc(OC(F)(F)F)cc2)nn1-c1ccc(Cl)c(Cl)c1	-7%	?	-5%	-66*	4%	-1%
CCN(CC)c1ncnc2c1sc1nc(N3CCOCC3)c3c(c12)CCC3	·	·	-9%	·	-2%	·
O=S(=O)(c1ccc2[nH]c3c(c2c1)CCCC3)N1CCN(c2cccc(C(F)(F)F)c2)CC1	-16%	?	·	-13	·	·
COc1ccc(OC)c(CNS(=O)(=O)c2ccc(-c3cc(C(F)(F)F)on3)s2)c1	0%	12%[46.1 µM]	·	-70*	·	·
Cc1cccc(-n2c(C)nc3cc(C(=O)NCC4CCCO4)ccc32)c1 (centres undefined)	16%	·	2%	-64*	·	7%
CN(Cc1ccccc1)C(=O)C1CCCN(Cc2ccc(Cl)cc2)C1 (centres undefined)	?	?	-6%	-35	?	1.4µM*
CCc1ccc(NC(=O)C(CC)n2c(=O)c(-c3ccccc3NC(C)=O)nc3ccccc32)cc1 (centres undefined)	?	14%[46.1 µM]	·	-91*	3%[46.1 µM]	·
SMILES	FMDV inh	Lassa entry inh	SARS PLP yeast	HCMV inh	Marburg entry inh	HCV inh
C#CCN(C[C@@H]1[C@@H](OC(=O)NC2CCCC2)[C@@H](OC(=O)NC2CCCC2)Cn2c(=O)ccc(=O)n21)S(=O)(=O)c1ccc(C)cc1	?	·	·	-101*	·	·
O=C(c1ccco1)N1CCN(c2ncnc3c(-c4ccccc4)nsc23)CC1	5%	?	-7%	119	?	22µM*
Oc1ccc2ccccc2c1N=Nc1ccccn1	?	8.9µM*	-22%	-98*	?	8.9µM*
CN(C)S(=O)(=O)c1cccc(NC(=O)CSc2nc3ccccc3n2-c2ccccc2)c1	-9%	?	-13%	-88*	?	?
COc1cc(/C=N/NC(=O)c2cccc(S(=O)(=O)N3CCCCC3)c2)cc(Br)c1O	-16%	-3%	-1%	-6	?	?
CCn1c(C(=O)N2CCC(C(=O)NCCc3ccc(OC)cc3OC)CC2)cc2sccc21	?	·	·	-19	?	·
Cc1ncc2c(c1CNC(=O)c1ccc3c(c1)OCO3)CCN(C(=O)/C=C/c1ccccc1Cl)C2	-5%	·	·	·	·	·
Cc1cc(=O)oc2cc(OCC(=O)NC3CCCCC3)c(Cl)cc12	11%	15%[46.1 µM]	1%	-8	-3%[46.1 µM]	6%
COc1ccc(Cl)cc1-n1nnc(-c2nsc(NC(=O)c3ccccc3Cl)n2)c1C	3%	2%[46.1 µM]	·	-11	-29%[46.1 µM]	·
CCN(C(=O)CN1CC=C(c2ccccc2)CC1)c1c(N)n(Cc2ccccc2)c(=O)[nH]c1=O	-6%	?	3%	-62*	?	-8%
CS(=O)(=O)c1ncc(Cl)c(C(=O)Nc2c(C(=O)Nc3ccccc3)oc3ccccc23)n1	28µM*	0%[46.1 µM]	·	5	-24%[46.1 µM]	·
COc1cccc(-c2nc3ccc([N+](=O)[O-])cc3o2)c1	82%	?	0%	-79*	?	27%
O=C(Nc1ccc(Oc2ccccc2)cc1)c1csc([C@@H]2C[C@H](O)[C@@H](CO)O2)n1	?	·	·	-91*	·	·
COc1ccc(-c2csc3nc(-c4cccnc4)nc(Cl)c23)cc1OC	?	?	-20%	-71*	?	?
C=C1CCC2[C@](C)(CO)[C@H](O)CC[C@@]2(C)[C@@H]1C/C=C1/C(=O)OC[C@H]1O (some centres undefined)	-15%	·	·	·	·	·
COc1ccc(/C=C/C(=O)Nc2ccc(OC)nc2)cc1	2%	19%	-76%	2	0%	-27%
COc1ccc2[nH]cc(/C=C/C(=O)c3ccccc3)c2c1	60%	?	-3%	3	?	10µM*
Nc1c(C(=O)Nc2ccccc2)sc2nc3c(c(-c4ccco4)c12)CCC3	?	-16%	-7%	-32	-15%	10µM*
COc1ccc(NC(=O)c2sc(=O)n(Cc3cccc(C(F)(F)F)c3)c2C)cc1OC	-5%	·	·	-22	·	·
COc1ccc(Nc2nc3ccccc3nc2NS(=O)(=O)c2ccc(Cl)cc2)cc1OC	-10%	-1%[46.1 µM]	·	-18	-4%[46.1 µM]	·
CN1CCN(Cc2c(O)ccc3cc(Br)ccc23)CC1	0%	-14%[46.1 µM]	-5%	-69*	?	-12%
Cc1ccc(O)c(Nc2nc(-c3ccccc3)nc3ccccc23)c1	-16%	-6%	-3%	-30	?	-29%
CCCSc1ncc(Cl)c(C(=O)Nc2ccc(S(=O)(=O)N(C)c3ccccc3)cc2)n1	1%	-25%[46.1 µM]	·	-35	2%[46.1 µM]	·
